From PubChem BioAssay (Tox21)
“And” between values parts separate entries of the source, which are not always exact repeats. Equal values may be shown once. Inconclusive results are not listed. A call without a number means that no potency is given here. Some compounds were tested as several samples or in several runs, with calls that do not always agree. The source made the active and inactive calls. Calls come from the whole dose curve; as a rule, active = well fitted curve in the direction sought with a large enough effect in the repeat runs; inconclusive = weak or mixed curves; inactive = no such curve, though single readings can be large; an effect the other way counts as inactive or inconclusive.

Columns and labels:
[1] = qHTS RealTime-Glo MT Cell Viability Assay in HEK293 cells - 16 hour (AID 1224872); note: nearly all actives have a fitted effect of over 50% in size; note: potency is the fitted concentration of half-maximal effect
Procedure, shortened: (§1)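 Viability tracked continuously by luminescence as live cells reduce a prosubstrate for NanoLuc; HEK293 cells preincubated 5 h, compound-treated at 37 C, and read at 0, 8, 16, 24, 32 and 40 h.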

[2] = qHTS RealTime-Glo MT Cell Viability Assay in HepG2 cells - 8 hour (AID 1224873); note: nearly all actives have a fitted effect of over 55% in size; note: potency is the fitted concentration of half-maximal effect
Procedure, shortened: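 Real-time viability: cells seeded at 600 per well together with NanoLuc and cell-permeant prosubstrate, compounds added after 5 h incubation. Luminescence tracked at 0, 8, 16, 24, 32 and 40 h of exposure.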

[3] = qHTS RealTime-Glo MT Cell Viability Assay in HEK293 cells - 40 hour (AID 1224874); details: RealTime-Glo luminescence; max response: stronger effect = lower value; note: nearly all actives have a fitted effect of over 50% in size; note: potency is the fitted concentration of half-maximal effect
Procedure, shortened: (§2)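 HEK293 + NanoLuc + prosubstrate, 600 cells/well; 5 h, 37 C/5% CO2; compound 23 nL in DMSO by pintool; 37 C; luminescence read at 0, 8, 16, 24, 32 and 40 h time points.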

[4] = A CellTox Green Cytotoxicity Assay to monitor cytotoxicity in HEK293 cells - 24 hour (AID 1224875); note: nearly all actives have a fitted effect of over 45% in size; note: potency is the fitted concentration of half-maximal effect
Procedure, shortened: (§3)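 Tox21 screen in HEK293: membrane-impermeant cyanine dye fluoresces on binding dead-cell DNA; compound pinned 5 h post-seeding, plates held at 37 C, signal read repeatedly through 40 h.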

[5] = qHTS RealTime-Glo MT Cell Viability Assay in HepG2 cells - 32 hour (AID 1224877); note: nearly all actives have a fitted effect of over 55% in size; note: potency is the fitted concentration of half-maximal effect
Procedure, shortened: (§4)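 Viability was tracked continuously by NanoLuc luminescence from prosubstrate reduced by living HepG2 cells, at successive time points over 40 h of compound exposure. Cells with reagent were preincubated 5 h at 37 °C before compound addition.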

[6] = qHTS RealTime-Glo MT Cell Viability Assay in HEK293 cells - 0 hour (AID 1224880); note: top concentration of the series differs between compounds; nearly all actives have a fitted effect of over 45% in size
Procedure, shortened: as §2

[7] = A CellTox Green Cytotoxicity Assay to monitor cytotoxicity in HEK293 cells - 32 hour (AID 1224881); note: nearly all actives have a fitted effect of over 40% in size; note: potency is the fitted concentration of half-maximal effect
Procedure, shortened: as §3

[8] = A CellTox Green Cytotoxicity Assay to monitor cytotoxicity in HepG2 cells - 0 hour (AID 1224882); note: nearly all actives have a fitted effect of over 35% in size
Procedure, shortened: (§5)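 Measurements at 0, 8, 16, 24, 32 and 40 h of treatment captured CellTox Green fluorescence in HepG2 cells that had been co-plated with reagent and preincubated 5 h at 37 C/5% CO2.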

[9] = A CellTox Green Cytotoxicity Assay to monitor cytotoxicity in HEK293 cells - 8 hour (AID 1224884); note: nearly all actives have a fitted effect of over 35% in size
Procedure, shortened: as §3

[10] = qHTS RealTime-Glo MT Cell Viability Assay in HepG2 cells - 16 hour (AID 1224885); note: nearly all actives have a fitted effect of over 50% in size
Procedure, shortened: as §4

[11] = qHTS RealTime-Glo MT Cell Viability Assay in HEK293 cells - 24 hour (AID 1224886); note: nearly all actives have a fitted effect of over 50% in size; note: potency is the fitted concentration of half-maximal effect
Procedure, shortened: as §1

[12] = qHTS RealTime-Glo MT Cell Viability Assay in HEK293 cells - 8 hour (AID 1224887); note: nearly all actives have a fitted effect of over 50% in size; note: potency is the fitted concentration of half-maximal effect
Procedure, shortened: as §2

[13] = A CellTox Green Cytotoxicity Assay to monitor cytotoxicity in HEK293 cells - 16 hour (AID 1224888); note: nearly all actives have a fitted effect of over 35% in size; note: potency is the fitted concentration of half-maximal effect
Procedure, shortened: as §3

[14] = A CellTox Green Cytotoxicity Assay to monitor cytotoxicity in HepG2 cells - 8 hour (AID 1224890); note: nearly all actives have a fitted effect of over 45% in size; note: potency is the fitted concentration of half-maximal effect
Procedure, shortened: as §5

[15] = qHTS assay to identify small molecule antagonists of the estrogen receptor alpha (ER-alpha) signaling pathway using the BG1 cell line in the presence of 0.1 nM 17-beta-estradiol - cell viability counter screen (AID 1259241); note: nearly all actives have a fitted effect of over 40% in size; note: potency is the fitted concentration of half-maximal effect
Procedure, shortened: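 Measures cytotoxicity alongside the ER-alpha antagonist readout: VM7Luc4E2 cells, charcoal-stripped serum, 0.1 nM 17beta-estradiol final, 22 hr compound incubation at 37C, CellTiter-Fluor fluorescence.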

[16] = A CellTox Green Cytotoxicity Assay to monitor cytotoxicity in HepG2 cells - 24 hour (AID 1224878); note: nearly all actives have a fitted effect of over 45% in size; note: potency is the fitted concentration of half-maximal effect
Procedure, shortened: as §5

[17] = A CellTox Green Cytotoxicity Assay to monitor cytotoxicity in HepG2 cells - 40 hour (AID 1224879); note: nearly all actives have a fitted effect of over 40% in size; note: potency is the fitted concentration of half-maximal effect
Procedure, shortened: as §5

[18] = A CellTox Green Cytotoxicity Assay to monitor cytotoxicity in HepG2 cells - 32 hour (AID 1224883); note: nearly all actives have a fitted effect of over 50% in size
Procedure, shortened: as §5

[19] = qHTS RealTime-Glo MT Cell Viability Assay in HepG2 cells - 0 hour (AID 1224889); note: nearly all actives have a fitted effect of over 50% in size
Procedure, shortened: as §4

[20] = A CellTox Green Cytotoxicity Assay to monitor cytotoxicity in HepG2 cells - 16 hour (AID 1224876); note: nearly all actives have a fitted effect of over 45% in size; note: potency is the fitted concentration of half-maximal effect
Procedure, shortened: as §5

In the case of `Nc1ccc(Cl)cc1C(=O)c1ccccc1F`, the Potency [1] is reported as “inactive”, the Potency [2] is reported as “inactive” and the max response [3] is reported as -9.35% (inactive). For the same molecule, the Potency [4] was “inactive”, the Potency [5] was “inactive” and the Potency [6] was “inactive”. For the same molecule, the Potency [7] was “inactive”, the Potency [8] was “inactive” and the Potency [9] was “inactive”. The Potency [10] was “inactive”, the Potency [11] was “inactive” and the Potency [12] was “inactive”. For the same molecule, the Potency [13] was “inactive”, the Potency [14] was “inactive” and the Potency [15] was “inactive”.
In the case of `COP(=S)(OC)Oc1ccc([N+](=O)[O-])c(C)c1`, the Potency [1] is reported as “inactive”, the Potency [2] is reported as “inactive” and the max response [3] is reported as -0.352% (inactive). For the same molecule, the Potency [4] was “inactive”, the Potency [5] was “inactive” and the Potency [16] was “inactive”. For the same molecule, the Potency [17] was “inactive”, the Potency [6] was “inactive” and the Potency [7] was “inactive”. The Potency [8] was “inactive”, the Potency [18] was “inactive” and the Potency [9] was “inactive”. The Potency [10] was “inactive”, the Potency [11] was “inactive” and the Potency [12] was “inactive”. For the same molecule, the Potency [19] was “inactive”, the Potency [14] was “inactive” and the Potency [15] was “inactive”.
With `NC(=O)C(Cl)Cl` the Potency [1] was “inactive”, the Potency [2] was “inactive” and the max response [3] was 3.34% (inactive). The Potency [4] was “inactive”, the Potency [5] was “inactive” and the Potency [16] was “inactive”. The Potency [17] was “inactive”, the Potency [6] was “inactive” and the Potency [7] was “inactive”. The Potency [8] was “inactive”, the Potency [9] was “inactive” and the Potency [10] was “inactive”. The Potency [11] was “inactive”, the Potency [12] was “inactive” and the Potency [13] was “inactive”. For the same molecule, the Potency [19] was “inactive”, the Potency [14] was “inactive” and the Potency [15] was “inactive”.
For `CN/C(=N\[N+](=O)[O-])NCc1cnc(Cl)s1`, the Potency [1] was “inactive”, the Potency [2] was “inactive” and the max response [3] was -7.42% (inactive). The Potency [4] was “inactive”, the Potency [16] was “inactive” and the Potency [17] was “inactive”. The Potency [6] was “inactive”, the Potency [7] was “inactive” and the Potency [8] was “inactive”. The Potency [18] was “inactive”, the Potency [9] was “inactive” and the Potency [10] was “inactive”. The Potency [11] was “inactive”, the Potency [12] was “inactive” and the Potency [13] was “inactive”. The Potency [19] was “inactive” and the Potency [14] was “inactive”.
In the case of `O=Cc1ccccc1`, the Potency [1] is reported as “inactive”, the Potency [2] is reported as “inactive” and the max response [3] is reported as 19.9% (inactive). For the same molecule, the Potency [4] was “inactive”, the Potency [5] was “inactive” and the Potency [16] was “inactive”. For the same molecule, the Potency [17] was “inactive”, the Potency [6] was “inactive” and the Potency [7] was “inactive”. The Potency [8] was “inactive”, the Potency [10] was “inactive” and the Potency [11] was “inactive”. The Potency [12] was “inactive”, the Potency [13] was “inactive” and the Potency [14] was “inactive”. The Potency [15] was “inactive”.
With `S=C=NCCc1ccccc1` the Potency [1] was 43.7 µM (active), the Potency [2] was “inactive” and the Potency [3] was 49.1 µM (active). The Potency [4] was 43.7 µM (active), the Potency [6] was “inactive” and the Potency [7] was 49.1 µM (active). The Potency [8] was “inactive”, the Potency [9] was “inactive” and the Potency [10] was “inactive”. The Potency [11] was 49.1 µM (active), the Potency [19] was “inactive” and the Potency [14] was “inactive”. For the same molecule, the Potency [15] was “inactive”.
In the case of `O=NN(CCO)CCO`, the Potency [1] is reported as “inactive”, the Potency [2] is reported as “inactive” and the max response [3] is reported as 7.2% (inactive). For the same molecule, the Potency [4] was “inactive”, the Potency [20] was “inactive” and the Potency [16] was “inactive”. For the same molecule, the Potency [17] was “inactive”, the Potency [6] was “inactive” and the Potency [7] was “inactive”. For the same molecule, the Potency [18] was “inactive”, the Potency [10] was “inactive” and the Potency [11] was “inactive”. For the same molecule, the Potency [12] was “inactive”, the Potency [13] was “inactive” and the Potency [14] was “inactive”. For the same molecule, the Potency [15] was “inactive”.
With `C#CC1(O)CCCCC1` the Potency [1] was “inactive”, the Potency [2] was “inactive” and the max response [3] was 19.4% (inactive). For the same molecule, the Potency [4] was “inactive”, the Potency [6] was “inactive” and the Potency [7] was “inactive”. For the same molecule, the Potency [8] was “inactive”, the Potency [9] was “inactive” and the Potency [10] was “inactive”. For the same molecule, the Potency [11] was “inactive”, the Potency [12] was “inactive” and the Potency [13] was “inactive”. For the same molecule, the Potency [19] was “inactive”, the Potency [14] was “inactive” and the Potency [15] was “inactive”.
For `Cc1cnc2c(C(=O)O)c(Cl)ccc2c1`, the Potency [1] was “inactive”, the Potency [2] was “inactive” and the max response [3] was 3.08% (inactive). The Potency [4] was “inactive”, the Potency [20] was “inactive” and the Potency [17] was “inactive”. For the same molecule, the Potency [6] was “inactive”, the Potency [7] was “inactive” and the Potency [8] was “inactive”. The Potency [18] was “inactive”, the Potency [9] was “inactive” and the Potency [10] was “inactive”. The Potency [11] was “inactive”, the Potency [12] was “inactive” and the Potency [13] was “inactive”. For the same molecule, the Potency [14] was “inactive” and the Potency [15] was “inactive”.
With `COCCC#N` the Potency [1] was “inactive”, the Potency [2] was “inactive” and the max response [3] was 7.47% (inactive). For the same molecule, the Potency [4] was “inactive”, the Potency [5] was “inactive” and the Potency [17] was “inactive”. For the same molecule, the Potency [6] was “inactive”, the Potency [7] was “inactive” and the Potency [8] was “inactive”. The Potency [9] was “inactive”, the Potency [10] was “inactive” and the Potency [11] was “inactive”. The Potency [12] was “inactive”, the Potency [13] was “inactive” and the Potency [19] was “inactive”. The Potency [14] was “inactive” and the Potency [15] was “inactive”.
With `COc1ccc(Cc2nccc3cc(OC)c(OC)cc23)cc1OC` the Potency [1] was 4.77 µM (active), the Potency [2] was 10.7 µM (active) and the Potency [3] was 5.35 µM (active). The Potency [4] was “inactive”, the Potency [16] was “inactive” and the Potency [7] was “inactive”. The Potency [8] was “inactive”, the Potency [18] was “inactive” and the Potency [11] was 4.77 µM (active). The Potency [12] was 4.77 µM (active), the Potency [13] was “inactive” and the Potency [19] was “inactive”. For the same molecule, the Potency [14] was “inactive” and the Potency [15] was “inactive”.
For `CSSC`, the Potency [1] was “inactive”, the Potency [2] was “inactive” and the Potency [4] was “inactive”. The Potency [20] was “inactive”, the Potency [16] was “inactive” and the Potency [17] was 7.86 µM (active). For the same molecule, the Potency [6] was “inactive”, the Potency [7] was “inactive” and the Potency [18] was “inactive”. For the same molecule, the Potency [9] was “inactive”, the Potency [10] was “inactive” and the Potency [12] was “inactive”. The Potency [13] was “inactive”, the Potency [19] was “inactive” and the Potency [14] was “inactive”. The Potency [15] was “inactive”.
In the case of `CCCCCCCc1ccc(O)cc1`, the Potency [1] is reported as 11 µM (active), the Potency [3] is reported as 21.9 µM (active) and the Potency [4] is reported as 43.6 µM (active). The Potency [20] was 21.9 µM (active), the Potency [5] was “inactive” and the Potency [16] was 21.9 µM (active). For the same molecule, the Potency [17] was 21.9 µM (active), the Potency [6] was “inactive” and the Potency [7] was 43.6 µM (active). The Potency [8] was “inactive”, the Potency [10] was “inactive” and the Potency [11] was 12.3 µM (active). The Potency [12] was 6.17 µM (active), the Potency [13] was 43.6 µM (active) and the Potency [14] was 24.5 µM (active). For the same molecule, the Potency [15] was “inactive”.
In the case of `CCN(CC)C(=S)S`, the Potency [1] is reported as “inactive”, the Potency [2] is reported as “inactive” and the Potency [3] is reported as 24.8 µM (active) and 4.34 µM (active) and 11 µM (active). For the same molecule, the Potency [20] was “inactive”, the Potency [5] was “inactive and 21.9 µM (active)” and the Potency [16] was “inactive and 7.72 µM (active) and 21.9 µM (active)”. The Potency [17] was 17.5 µM (active) and 6.13 µM (active) and 19.5 µM (active), the Potency [6] was “inactive” and the Potency [7] was 17.5 µM (active) and 4.87 µM (active) and 11 µM (active). The Potency [9] was “inactive”, the Potency [10] was “inactive” and the Potency [11] was 4.87 µM (active) and 12.3 µM (active). For the same molecule, the Potency [12] was “inactive”, the Potency [14] was “inactive” and the Potency [15] was 15.3 µM (active).
